What all share (experiment): PBM binding z-score (relative to random genomic background probes); higher = stronger binding; sequences stand for … in GC…GCGATTGACAGCGTAGAATGAAGG
In assay [1] the test system is FXR:RXRa (NR concentration 270 nM, RXRa partner concentration 90 nM). An outline of the steps: (§1)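 Ligand-free nuclear receptor dimers were bound for 1 h to custom Agilent 4×180K protein-binding microarrays. Detection used antibodies against each partner (one per run). Binding z-scores rest on regression-normalized fluorescence, with random background probes as the reference.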

Assay [2] relates to LXRa:RXRa (NR concentration 270 nM, RXRa partner concentration 90 nM). In a few lines:
as §1

Assay [3] has as its system LXRa homodimer (NR concentration 270 nM). In a few lines:
as §1

For assay [4], the system named is LXRb:RXRa (NR concentration 270 nM, RXRa partner concentration 90 nM). In a few lines:
as §1

The test system of assay [5] is LXRb homodimer (NR concentration 270 nM). An outline of the steps: as §1
Assay [6] relates to PPARa:RXRa (NR concentration 270 nM, RXRa partner concentration 90 nM). An outline of the steps:
as §1

Assay [7] deals with PPARg:RXRa (NR concentration 180 nM, RXRa partner concentration 90 nM). An outline of the steps:
as §1

Assay [8] concerns PPARg:RXRa 270nM:90nM, anti-RXR (NR concentration 270 nM, RXRa partner concentration 90 nM). In a few lines: as §1
Assay [9] deals with PPARg:RXRa 30nM:10nM, anti-RXR (NR concentration 30 nM, RXRa partner concentration 10 nM). An outline of the steps:
as §1

The subject of assay [10] is PPARg:RXRa 90nM:30nM, anti-RXR (NR concentration 90 nM, RXRa partner concentration 30 nM). In a few lines:
as §1

Assay [11] deals with PPARg:RXRa DBDmut IVT, anti-RXR (DBD mutation: RXRa K156A/R161A, NR concentration 270 nM, RXRa partner concentration 90 nM). An outline of the steps:
as §1

Assay [12] concerns PPARg:RXRa IVT, anti-PPARg (NR concentration 270 nM, RXRa partner concentration 90 nM). In a few lines: as §1
The subject of assay [13] is PPARg DBDmut:RXRa IVT, anti-PPARg (DBD mutation: PPARg1 K132A/R137A, NR concentration 270 nM, RXRa partner concentration 90 nM). An outline of the steps: as §1
Assay [14] has as its system PPARg DBDmut IVT, anti-PPARg (DBD mutation: PPARg1 K132A/R137A, NR concentration 270 nM). An outline of the steps:
as §1

Assay [15] concerns PPARg homodimer (NR concentration 180 nM). An outline of the steps: as §1
The subject of assay [16] is PXR:RXRa (NR concentration 270 nM, RXRa partner concentration 90 nM). An outline of the steps: as §1
The subject of assay [17] is PXR homodimer (NR concentration 270 nM). In a few lines:
as §1

The test system of assay [18] is RARa:RXR (NR concentration 270 nM, RXRa partner concentration 90 nM). In a few lines:
as §1

In assay [19] the test system is RARa homodimer (NR concentration 270 nM). An outline of the steps: as §1
Assay [20] has as its system RARb:RXRa (NR concentration 270 nM, RXRa partner concentration 90 nM). In a few lines: as §1

Data on six sequences can be found in the supplement of paper PMC6555819.

In the case of TCGAGTAGGTTACCAATCGGGCATTCAGCTTTCT, the PBM binding z-score is -0.222 in assay [1]; 0.961 in assay [2]; -0.836 in assay [3]; -0.125 in [4]; -1.27 in assay [5]; 0.717 in assay [6]. The PBM binding z-score in assay [7] is -0.0284; in assay [8], 1.08; in assay [9] it was 1.26; in assay [10] it was 1.27; in assay [11], 3.13; in assay [12], 2.4. The PBM binding z-score is -0.0689 in [13]; -0.723 in [14]; -0.473 in [15]; -0.159 in assay [16]; -0.753 in assay [17]; -0.172 in assay [18]. For the same sequence, the PBM binding z-score in assay [19] is -0.843; in assay [20] it was 0.778.
As to TCATATAGGTAAAAGGTTAAAGTCGGTGTGGTAA, the PBM binding z-score came to 3.06 in assay [1]; 3.43 in assay [2]; 1.29 in [3]; 3.39 in assay [4]; 0.553 in assay [5]; 5.77 in assay [6]. Besides, the PBM binding z-score in assay [7] was found to be 10.2; in assay [8], 8.8; in [9], 9.29; in assay [10] it was 9.7; in assay [11], 4.98; in assay [12] it was 5.34. Further, the PBM binding z-score in assay [13] came to 1.14; in [14], 1.22; in assay [15], 2.21; in [16] it was 3.01; in [17], 1.15; in assay [18], 4.32. For the same sequence, the figures for the PBM binding z-score in [19] and in [20] were 2.65 and 2.64, respectively.
ACTAGTTGGTCAGGTGAGGTCACACACAATTCGG: the PBM binding z-score was found to be 3.87 in [1]; 3.4 in [2]; 2.65 in assay [3]; 3.35 in assay [4]; 0.501 in [5]; 3.83 in assay [6]. Further, the PBM binding z-score was found to be 2.36 in assay [7]; 2.68 in assay [8]; 0.906 in assay [9]; 1.88 in assay [10]; 1.77 in assay [11]; 3.37 in assay [12]. Also, the PBM binding z-score was determined as 0.914 in assay [13]; 0.637 in assay [14]; 3.1 in assay [15]; 5.46 in [16]; 2.28 in assay [17]; 4.89 in assay [18]. Also, the PBM binding z-score in [19] amounted to 2; in assay [20], 3.44.
On to CCTTACGGGTCACTCCAGGTTATTGCATCGGAGT, for which the PBM binding z-score in [1] worked out at 5; in [2] it was 7.62; in [3], 2.75; in [4] it was 5.48; in [5] it was 0.61; in [6], 4.32. The PBM binding z-score worked out at 3.25 in assay [7]; 3.54 in assay [8]; 1.08 in assay [9]; 2.44 in [10]; 2.64 in [11]; 3.54 in assay [12]. Also, the PBM binding z-score is 0.677 in assay [13]; 1.01 in [14]; 2.9 in [15]; 5.46 in assay [16]; 0.3 in assay [17]; 4.02 in [18]. Further, the PBM binding z-score in assay [19] worked out at 1.23; in [20], 3.56.
Regarding GCGACTGGGGCATCAGCAGGTTACCCTAACTTAA, the PBM binding z-score in assay [1] was -0.187; in assay [2], -0.0714; in assay [3], -0.26; in [4], 0.646; in assay [5], -1.16; in [6], 1.32. The PBM binding z-score in assay [7] was 0.617; in assay [8] it was 0.949; in assay [9], -0.87; in assay [10], 0.118; in assay [11] it was 3.51; in [12], 2.87. Moreover, the PBM binding z-score in assay [13] was -0.922; in [14], -0.0321; in assay [15] it was 0.248; in assay [16], 0.197; in assay [17], -0.267; in [18] it was 0.596. For the same sequence, the PBM binding z-score in [19] was -0.765; in assay [20], 0.794.
With GCAGACAGGTGAAACGGAGGTAACTCAGGGTGGC, the PBM binding z-score in [1] is -0.223; in assay [2], 0.247; in assay [3], -0.497; in assay [4] it was -0.0336; in assay [5], -0.922; in [6] it was 0.977. The PBM binding z-score in assay [7] was 0.646; in [8], 0.393; in [9], -0.282; in assay [10], 0.0488; in assay [11], 1.09; in assay [12], 0.463. The PBM binding z-score in assay [13] is -0.413; in assay [14], -1.08; in assay [15] it was -0.308; in assay [16], 0.0496; in [17], -0.337; in [18] it was 0.668. In addition, the PBM binding z-score in assay [19] is -0.627; in assay [20], 0.729.
